L3MBTL1 block: qHTS Assay for the Inhibitors of L3MBTL1. Potency, µM (series often up to 57.1 µM), for the others: top-dose activity, negative = inhibition, actives largely listed as inhibitors. actives 0.66% (n = 230,000). AlphaScreen L3MBTL1–H3K9me1 peptide binding. Lethal(3)malignant brain tumor-like protein 1 (Homo sapiens), Q9Y468; also: potency is read from the fitted curve at half-maximal effect; % is scaled to controls: 0 for no effect and ±100 for the full control effect; nearly all actives have a fitted effect of over 60% in size
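L3MBTL1 (50 nM) pre-complexed 30 min with biotinylated H3(1-15)K9me1 peptide (75 nM), then compounds added for 30 min at room temperature; AlphaScreen streptavidin donor/nickel chelate acceptor beads (10 ug/mL final) read after 30 min dark incubation.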
HP1b chromo inh: HTS for Inhibitors of HP1-beta Chromodomain Interactions with Methylated Histone Tails; actives 0.56% (n = 390,000); Potency, µM (titrated, usually from 114 µM), for inactives: at the top dose activity change, negative = inhibition, hits mostly inhibitors; AID 540317, 2011; AlphaScreen HP1-beta / biotin-H3K9me3 peptide binding; Chromobox protein homolog 1 (Homo sapiens), P83916; also: potency is read from the fitted curve at half-maximal effect; nearly all actives have a fitted effect of over 70% in size
Target sequence (P83916 whole entry, looked up): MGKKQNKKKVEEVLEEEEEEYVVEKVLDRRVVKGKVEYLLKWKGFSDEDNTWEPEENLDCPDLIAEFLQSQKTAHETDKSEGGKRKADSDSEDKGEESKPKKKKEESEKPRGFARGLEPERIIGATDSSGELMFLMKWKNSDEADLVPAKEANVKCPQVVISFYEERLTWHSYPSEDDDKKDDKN
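HP1-beta protein (50 nM final) preincubated 30 min at room temperature with biotinylated H3(1-18)K9me3 peptide (50 nM) in PBS pH 7.4, 0.01% Tween-20, then compound added for 30 min. AlphaScreen streptavidin donor/nickel chelate acceptor beads (10 ug/mL final), 30 min dark, luminescence read.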
G9a inh: qHTS Assay for Inhibitors of Histone Lysine Methyltransferase G9a; AID 504332, 2011; Potency, µM (highest dose often 102 µM), without a hit: at the top dose activity, negative = inhibition, actives largely listed as inhibitors; Histone-lysine N-methyltransferase EHMT2 (Homo sapiens), Q96KQ7; actives 8.8% (n = 350,000); G9a H3K9 monomethylation, AlphaScreen, 2 h; also: potency is read from the fitted curve at half-maximal effect; % is scaled to controls: 0 for no effect and ±100 for the full control effect; nearly all actives have a fitted effect of over 75% in size
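Signal arises when biotinylated H3K9 peptide, once monomethylated, bridges streptavidin donor and antibody-captured acceptor beads. Enzyme at 20 nM was preincubated 15 min with test compounds; peptide 500 nM and SAM 20 uM then reacted for 2 h.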
BAZ2B inh: qHTS Assay for Inhibitors of BAZ2B; AlphaScreen BAZ2B-H3K14Ac peptide displacement; Potency, µM (doses to about 114 µM), without a hit: top-dose activity change, negative = inhibition, most hits filed as inhibitors; actives 4.4% (n = 360,000); AID 504333, 2011; also: potency is read from the fitted curve at half-maximal effect; % is scaled to controls: 0 for no effect and ±100 for the full control effect; nearly all actives have a fitted effect of over 60% in size
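BAZ2B 50 nM plus b-H3(5-23)K14Ac 50 nM, PBS pH 7.4/0.01% Tween-20, 30 min RT; compound added (max 110 uM), 30 min RT; streptavidin donor/Ni-chelate acceptor beads 10 ug/mL final, 20 min dark; AlphaScreen read.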
PI5P4K alpha inh: qHTS for Inhibitors of phosphatidylinositol 5-phosphate 4-kinase (PI5P4K); Phosphatidylinositol 5-phosphate 4-kinase type-2 alpha (Homo sapiens), P48426; PI5P4Kalpha enzyme, ADP-Glo luminescence, 60 min; hits give low values; max response, %; actives 1.2% (n = 330,000); AID 652105, 2013; active = max response of -50% or lower; inconclusive = between -30% and -50%; inactive = -30% or higher; also: value at the top dose of about 77 µM; % is scaled to controls: 0 for no effect and ±100 for the full control effect
Target sequence (P48426 whole entry, looked up): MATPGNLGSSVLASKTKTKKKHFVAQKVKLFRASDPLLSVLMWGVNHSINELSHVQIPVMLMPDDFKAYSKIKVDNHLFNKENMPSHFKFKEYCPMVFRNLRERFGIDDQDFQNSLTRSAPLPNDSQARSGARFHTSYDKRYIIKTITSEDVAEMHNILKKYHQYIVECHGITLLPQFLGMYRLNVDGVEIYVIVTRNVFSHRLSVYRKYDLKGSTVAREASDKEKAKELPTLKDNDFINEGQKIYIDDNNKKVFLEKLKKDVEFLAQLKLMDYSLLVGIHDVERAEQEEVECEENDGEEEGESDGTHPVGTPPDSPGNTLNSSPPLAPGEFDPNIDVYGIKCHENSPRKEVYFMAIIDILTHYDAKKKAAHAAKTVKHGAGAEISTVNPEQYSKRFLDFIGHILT
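ADP-Glo luminescence end-point after a 60 min room-temperature kinase reaction. PI5P4Kalpha and substrate in HEPES pH 7.4 buffer with EGTA, 0.1% CHAPS and 5% DMSO; ATP at 5 microM final.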
JMJD2A Tudor inh: qHTS Assay for Inhibitors of JMJD2A-Tudor Domain; actives 4.4% (n = 390,000); Potency, µM (titrated, usually from 114 µM), inactives show at the top dose activity change, negative = inhibition, usual class: inhibitors; AlphaScreen JMJD2A-Tudor / H3K4me3 peptide binding; also: potency is read from the fitted curve at half-maximal effect; % is scaled to controls: 0 for no effect and ±100 for the full control effect; nearly all actives have a fitted effect of over 50% in size
* = called active by the depositor; ? = inconclusive; nt = no result shown; [ ] = another dose, or the depositor's remark. This is a sample that favours compounds with a hit; in the whole collection about 11% have one here. Unless noted, calls follow the shape of the dose curve; as a rule, active = well fitted inhibition curve with a large enough effect; inconclusive = small, poorly fitted or top-dose-only effect; inactive = no such curve, though single readings can be large or run the other way.

SMILES | L3MBTL1 block | HP1b chromo inh | G9a inh | BAZ2B inh | PI5P4K alpha inh | JMJD2A Tudor inh
CC(=O)c1cccc2c(O)c(C3=Nc4ccccc4C3=O)[nH]c12 | -4.1% | -93.9% | ? | 25.1µM* | -18.3 | 44.7µM*
O=C(Nc1ccc2snnc2c1)Nc1cccc2ccccc12 | nt | -19.7% | 50.1µM* | -5.5% | 1.6 | -3.1%[11.4 µM]
COc1cc(CNn2cn[nH]c2=S)cc(Cl)c1OCc1ccc(F)cc1 | 6.7% | 17.7% | 5.62µM* | 1.1% | 9.2 | -18.8%
CCN(CC)c1ccc(NC(=O)c2sc3nc4c(cc3c2N)CN(C)CC4)cc1 | nt | 17.4% | ? | ? | nt | -34.7%
CN(C)CCCOc1ccc(Cl)cc1Br | -3.2% | ? | 30.5%[0.501 µM] | 44.7µM* | nt | 1µM*
CCN(CC)c1ccc(C(=O)NN)cc1 | nt | 9.0% | 19.1%[59 µM] | -36.7% | 0.2 | -29.1%
CC(/C=N/n1c(-c2ccc(Cl)cc2)n[nH]c1=S)=C\c1ccco1 | -14.6% | 4.7% | 10µM* | 1.8% | ? | ?
COc1cccc(C(=O)C(C#N)=C(SC)SC)c1 | 3.3% | -21.7% | 39.8µM* | -23.5% | -8.4 | -20.1%
Cc1ccc2[nH]c(=O)c(NC(N)=S)nc2c1 | -3.1% | 12.1% | ? | 1.8% | nt | -24.6%
CCOc1ccc(C(=O)Nc2nc(-c3ccc(Br)cc3)ns2)cc1 | nt | 65.7% | 8.4%[59 µM] | 0.8% | nt | -1.0%
Cc1cccc(NC(=O)c2cc3c([nH]c2=O)CC(c2ccccc2)CC3=O)c1 (configuration not stated) | nt | 19.9% | 6.6%[59 µM] | -16.7% | nt | -2.0%
O=C(NCC(c1cccnc1)N1CCc2ccccc21)c1cccc(Br)c1 (configuration not stated) | nt | 10.9% | -4.2%[59 µM] | ? | nt | -22.4%
Cn1cccc1Cc1nnc(SCC(=O)NCc2ccco2)n1-c1ccc(F)cc1 | -19.8% | -9.5% | ? | ? | nt | ?
COc1ccc(-c2csc(N(CCCN(C)C)C(=O)c3ccc(C(C)(C)C)cc3)n2)cc1 | 0.3% | -12.5% | ? | ? | -7.5 | ?
O=C(O)c1cc(S(=O)(=O)O)cc(Nc2c3ccccc3nc3ccccc23)c1O | nt | ? | 17.8µM* | ? | -1.1 | ?
Cc1cccc(Cl)c1NC(=S)NN | nt | 36.8% | 3.55µM* | -3.0% | -8.4 | -17.6%
O=C(c1ccc(Cn2ccc([N+](=O)[O-])n2)cc1)N1CCN(Cc2ccccc2)CC1 | 4.2% | 4.6% | nt | -13.4% | 3.2 | -24.0%
COc1ccccc1-n1c(-c2cn(C)nc2C)n[nH]c1=S | -4.6% | 15.2% | 7.08µM* | -0.6% | -12.1 | 22.4µM*
CCCCN(C)C/C(O)=C(\C#N)c1nc(-c2ccccc2)cs1 | nt | -3.4% | 39.8µM* | ? | 1.4 | ?
O=C(NC1CCCCC1)C1CCCN(S(=O)(=O)c2cccc3cccnc23)C1 (configuration not stated) | 9.5% | 40.6% | 9.2% | -0.4% | 0.2 | -5.6%
CCN(CC)c1ccc(C(=O)OCC(=O)N2CCN(c3ccccc3)CC2)cc1 | 6.7% | 12.1% | -40.1% | -36.7% | -2.7 | 4.47µM*
Cc1oc(-c2ccc(Cl)cc2)nc1CS(=O)CC(=O)N1CCN(c2cccc(C(F)(F)F)c2)CC1 (configuration not stated) | nt | 0.1% | ? | -4.8% | nt | ?
C/C(=N\Nc1ccc(F)cc1)c1ccc(N2CCOCC2)c(F)c1 | nt | 31.8% | 28.2µM* | -19.0% | 2.7 | -24.6%
CCc1ccc(CN2CCN(c3ncccn3)CC2)cc1 | 4.8%[2.29 µM] | -21.3% | 5.6%[0.501 µM] | 50.1µM* | -2.4 | 20µM*
CCC(O)CC(C(=O)NNc1ccccc1)C(=O)NNc1ccccc1 (configuration not stated) | 11.4% | ? | 7.94µM* | -1.6% | 8.0 | -16.5%
O=C(O)CC1=C(O)C(=O)N(c2ccccc2)C1c1ccccc1 (configuration not stated) | -14.4% | 40.1% | 12.6µM* | 9.3% | -2.2 | -19.6%
COc1c(/C=N/NC(=O)c2ccncc2)c(CCN(C)C(C)=O)cc2c1OCO2 | -1.8% | 3.0% | 50.1µM* | -13.4% | 0.7 | 2.8%
